Compound activity (PubChem BioAssay)
This is a sample that favours compounds with a hit; in the whole collection about 19% have one here.
MCF10A rereplic – inducers of DNA re-replication in MCF 10A breast cells; MCF 10A DNA re-replication, Hoechst nuclear intensity, 48 h; 350,000 compounds, 2.9% hits; AID 624296; Potency, µM (titrated, usually from 46.1 µM), without a hit: top-dose activity, positive = re-replication, actives largely listed as activators; note: potency is the fitted concentration of half-maximal effect; % of control where 0% means no effect; nearly all actives have a fitted effect of over 50% in size
Chronic BCR inh – blocks chronic active B-cell receptor signaling; ABC-DLBCL IkBa-CBG/CBR reporter, luminescence ratio, 4 h; Potency, µM (top dose mostly 46.1 µM), inactives show top-dose activity change, negative = inhibition, usual class: inhibitors; 340,000 compounds, 0.05% hits; AID 493014; active = well fitted inhibition curve with a large enough effect in the signal ratio, with a control signal flat, not every such curve was filed as active; inconclusive = small, poorly fitted or top-dose-only effect, or effect the other way, or a change in a side signal; the % refers to the signal ratio;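 note: potency is the fitted concentration of half-maximal effect; plate controls were basal doxycycline-induced cells for no effect and cells given 10 µM MG132 for full effect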
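Concentration-response series (up to 46 uM) were applied to TMD8 dual-reporter cells for 4 h at 37C with doxycycline. Green/red ratio, after filter-overlap correction, defined %Activity; red signal alone was normalised to basal cells and zero luminescence.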
SW480 rereplic – inducers of DNA re-replication in SW480 colon cancer cells. SW480 DNA re-replication, Hoechst DNA content imaging, 48 h. 340,000 compounds, 1.8% hits. Potency, µM (series often up to 46.1 µM), inactives show top-dose re-replication activation, most hits filed as activators; note: potency is the fitted concentration of half-maximal effect; % of control where 0% means no effect; nearly all actives have a fitted effect of over 55% in size
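Readout is total intensity of Hoechst-stained nuclei, excited at 405 nm and collected at 500-530 nm. Compound treatment lasted 48 hr at 37 C in 5% CO2 before staining.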
TDP1 cell CPT – growth inhibition of DT40 Tdp1-/-;hTDP1 cells with camptothecin (screen for TDP1 inhibitors). chicken DT40 Tdp1-/-;hTDP1 cells + 20 nM CPT, ATP luminescence, 48 h. Potency, µM (series often up to 46.2 µM), without a hit: at the top dose activity change, negative = growth inhibition, usual class: inhibitors. 420,000 compounds, 12% hits. AID 686979; note: potency is the fitted concentration of half-maximal effect; % is set by controls: 0 for no effect and ±100 for the full control effect; nearly all actives have a fitted effect of over 55% in size
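Cell growth measured by CellTiter-Glo luminescence after a minimum 48 h, 37 C compound exposure with 20 nM CPT in Tdp1-knockout DT40 cells stably expressing hTDP1, seeded 400/well; qHTS titration format.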
IL-1B inflam inh – inflammasome signaling inhibition, IL-1 beta readout | THP-1 LPS/ATP IL-1B secretion, AlphaLISA, 16 h; hits give low values | 360,000 compounds, 4.7% hits | activity change, % at 57.5 µM | AID 743279; in the data active = activity change below about -50%; inconclusive = mostly about -30% to -49%; note: % is set by controls: 0 for no effect and ±100 for the full control effect
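THP-1 cells pretreated 1 hr with compounds (up to 57.5 uM final), then stimulated with LPS (250 ng/mL final) plus ATP (1.25 mM final); secreted IL-1B measured by AlphaLISA after 16 hr, decreased signal indicating inhibition.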
TDP1 cell noCPT – qHTS for Inhibitors of human tyrosyl-DNA phosphodiesterase 1 (TDP1): qHTS in cells in absence of CPT; Potency, µM (doses to about 46.2 µM), without a hit: at the highest dose activity change, negative = growth inhibition, most hits filed as inhibitors; DT40 Tdp1-/- hTDP1 cells, no CPT, ATP luminescence, 48 h; 420,000 compounds, 15% hits; AID 686978, 2013; note: potency is the fitted concentration of half-maximal effect; % is set by controls: 0 for no effect and ±100 for the full control effect; nearly all actives have a fitted effect of over 55% in size
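Camptothecin absent (DMSO only). Human TDP1-complemented DT40 knockout cells, 400 cells/well, 37 °C for minimum 48 hr; ATP measured via CellTiter-Glo, 30 min dark incubation, luminescence.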
* hit, by the source's call. Unless noted, calls come from the whole dose curve; as a rule, active = well fitted curve in the direction sought with a large enough effect; inconclusive = small, poorly fitted or top-dose-only effect, or another doubt; inactive = no such curve, though single readings can be large; an effect the other way counts as inactive or inconclusive.

`CCCCCCCCn1ccc(=N)cc1` gave MCF10A rereplic -0.3%, Chronic BCR inh inconclusive, SW480 rereplic -2.3%, TDP1 cell CPT 2.06µM*, IL-1B inflam inh -10.3 and TDP1 cell noCPT 1.84µM*.
Cn1c(N)c(C(=O)COC(=O)/C=C/c2ccc(Cl)cc2Cl)c(=O)n(C)c1=O was read as MCF10A rereplic 0.9%, Chronic BCR inh 3.7%, SW480 rereplic inconclusive, TDP1 cell CPT inconclusive, IL-1B inflam inh -13.3 and TDP1 cell noCPT 16.4µM*.
`Cc1ccc(SCc2ccc(C(=O)N3CCCCC3)cc2)cc1` gave MCF10A rereplic 0.3%, Chronic BCR inh -0.2%, SW480 rereplic -3.4%, TDP1 cell CPT -9.6%, IL-1B inflam inh -10.3 and TDP1 cell noCPT inconclusive.
`COc1ccc(OC)c(/C=C/C(=O)N(C)CC(=O)Nc2cc(C)ccc2C)c1` gave MCF10A rereplic -25.9%, Chronic BCR inh 0.4%, SW480 rereplic 3.8%, TDP1 cell CPT -16.4%, IL-1B inflam inh -0.5 and TDP1 cell noCPT inconclusive.
COc1cc(C(=O)Nc2ccncc2)cc(OC)c1OC was read as MCF10A rereplic 21.2%, Chronic BCR inh -6.5%, SW480 rereplic 1.2%, TDP1 cell CPT -26.0%, IL-1B inflam inh 20.7 and TDP1 cell noCPT inconclusive.
`Cc1ccc2[nH]c(=O)c(CN(Cc3ccc4c(c3)OCO4)Cc3nnnn3Cc3ccco3)cc2c1` gave MCF10A rereplic 9.3%, Chronic BCR inh inconclusive, SW480 rereplic -5.3%, TDP1 cell CPT 11.6µM*, IL-1B inflam inh -59.1* and TDP1 cell noCPT inconclusive.
Screening CCn1nc(C)c(C(=O)Nc2cc(Oc3ccc(Cl)cc3)cc([N+](=O)[O-])c2)c1C returned MCF10A rereplic 8.2µM*, Chronic BCR inh 1.3%, SW480 rereplic inconclusive, TDP1 cell CPT inconclusive, IL-1B inflam inh 17.2 and TDP1 cell noCPT inconclusive.
For Cc1ccc(C2CC(=O)C=C(NCc3ccccc3)C2)cc1 (configuration not stated) the results were MCF10A rereplic 20.6µM*, Chronic BCR inh 11.6%, SW480 rereplic 23.1µM*, TDP1 cell CPT 5.17µM*, IL-1B inflam inh -17.1 and TDP1 cell noCPT 4.61µM*.
`Cc1nc(-c2ccc(C)c(N3CCN(C(=O)Nc4cccc(Cl)c4C)CC3)c2)no1` gave TDP1 cell CPT inconclusive and TDP1 cell noCPT 16.4µM*.
`CC1CCCCN1C(=O)C1CCCN(S(=O)(=O)c2cccc3nsnc23)C1` (configuration not stated) gave MCF10A rereplic -0.6%, Chronic BCR inh 0.0%, SW480 rereplic -2.5%, TDP1 cell CPT inconclusive, IL-1B inflam inh 60.7 and TDP1 cell noCPT -19.1%.
Screening Cc1ccc(-n2nc(C)c3c(C)c(CCC(=O)Nc4ccc(CN5CCCC5)cc4)c(C)nc32)cc1 returned MCF10A rereplic 25.9µM*, Chronic BCR inh -0.6%, SW480 rereplic inconclusive, TDP1 cell CPT inconclusive, IL-1B inflam inh -86.1* and TDP1 cell noCPT 11.6µM*.
`COc1cccc(C(=O)Nc2ccc(C(=O)O)cc2)c1` gave MCF10A rereplic 3.8%, Chronic BCR inh inconclusive, SW480 rereplic -3.2%, TDP1 cell CPT -15.4%, IL-1B inflam inh 1.8 and TDP1 cell noCPT inconclusive.
Screening COc1ccccc1-c1cc(-c2ccccc2)nc(SCC(=O)O)c1C#N returned MCF10A rereplic 1.0%, Chronic BCR inh 5.0%, SW480 rereplic -48.5%, TDP1 cell CPT inconclusive, IL-1B inflam inh 30.4 and TDP1 cell noCPT 0.9%.
Cc1ccc(NC(=O)Cn2c([N+](=O)[O-])cnc2C)cc1Cl was read as MCF10A rereplic -1.4%, Chronic BCR inh -4.8%, SW480 rereplic 12.8%, TDP1 cell CPT -5.8%, IL-1B inflam inh 9.1 and TDP1 cell noCPT -11.6%.
`O=C(C=Cc1ccccc1Cl)c1ccccc1` gave MCF10A rereplic inconclusive, SW480 rereplic inconclusive, TDP1 cell CPT inconclusive, IL-1B inflam inh -11.2 and TDP1 cell noCPT 16.4µM*.
`O=C1Nc2cc(Cl)ccc2Oc2cc(Oc3ccccc3)ccc21` gave Chronic BCR inh inconclusive, TDP1 cell CPT inconclusive and TDP1 cell noCPT 20.6µM*.
Screening O=C(Nc1ccccc1C(=O)N/N=C/c1ccncc1)c1ccccc1 returned MCF10A rereplic -3.8%, Chronic BCR inh inconclusive, SW480 rereplic 8.7%, TDP1 cell CPT inconclusive, IL-1B inflam inh 27.6 and TDP1 cell noCPT 20.6µM*.
Screening Cc1ccccc1Nc1nn2c(=O)c3ccc(C(=O)NCc4ccccc4)cc3nc2s1 returned Chronic BCR inh inconclusive, TDP1 cell CPT 16.4µM* and TDP1 cell noCPT 16.4µM*.
`CC(=O)c1c(OC(=O)c2ccccc2Br)ccc2c(C)cc(=O)oc12` gave MCF10A rereplic 5.0%, Chronic BCR inh 1.4%, SW480 rereplic 3.9%, TDP1 cell CPT -24.6%, IL-1B inflam inh 13.6 and TDP1 cell noCPT -24.6%.
CCC(C)Sc1cc(-c2nc3ccc(C)cn3c2NCc2ccccc2)ccc1OC (configuration not stated) was read as MCF10A rereplic inconclusive, SW480 rereplic inconclusive, TDP1 cell CPT 4.61µM*, IL-1B inflam inh -101.6* and TDP1 cell noCPT 4.11µM*.
For COc1ccc(CNC(=O)c2cc(=O)c3ccccc3o2)cc1 the results were MCF10A rereplic 3.2%, Chronic BCR inh -0.8%, SW480 rereplic inconclusive, TDP1 cell CPT inconclusive, IL-1B inflam inh 28.9 and TDP1 cell noCPT -28.6%.
For CSc1nc2nc(Cl)c(Cl)nc2[nH]1 the results were TDP1 cell CPT inconclusive, IL-1B inflam inh 22.2 and TDP1 cell noCPT inconclusive.
For CCCN(CCC)CCCNC(=O)Cn1cnc2onc(-c3ccc(F)cc3)c2c1=O the results were TDP1 cell CPT -14.4% and TDP1 cell noCPT -24.6%.
CCn1c(C)nc2cc(NS(=O)(=O)c3ccccc3)cc(C(=O)N3C[C@@H](C)O[C@@H](C)C3)c21 was read as TDP1 cell CPT -2.5% and TDP1 cell noCPT -15.4%.
O=C(NCc1ccc2c(c1)CCN2C(=O)c1ccc(F)cc1)c1ccc(Br)o1 was read as Chronic BCR inh inconclusive, TDP1 cell CPT 5.17µM* and TDP1 cell noCPT 4.11µM*.
CC(=O)N1CCc2c(sc3c2c(=O)n(-c2ccccc2)c(=O)n3CC(=O)Nc2ccccc2)C1 was read as Chronic BCR inh inconclusive, TDP1 cell CPT 31.1% and TDP1 cell noCPT 46.0%.
